About 1,500 (3.8%) of roughly 39,000 compounds were called active. Only a selection was taken, and actives are over-represented in it overall.

In the experiment the test system is HSkMC (human skeletal muscle cells). The experiment can be described thus: cytotoxicity call (relative viability < 0.9). The following applies: 10 µM.
In the case of `Cc1ccc(-c2c[nH]c(=S)[nH]2)cc1`, the cytotoxicity call was “inactive”. The value for `COc1ccc(NC(=O)Nc2ccc3c(c2)CC(=O)N([C@@H](C)CO)C[C@H](C)[C@@H](CN(C)Cc2ccc(Oc4ccccc4)cc2)O3)cc1` was “inactive”; that for `C[C@H](CO)N1C[C@H](C)[C@@H](CN(C)S(=O)(=O)c2ccc(Cl)cc2)Oc2ccc(NC(=O)CCN3CCOCC3)cc2C1=O` was “inactive”. On to `C[C@@H]1CN([C@@H](C)CO)C(=O)c2c(c3ccccc3n2C)-c2ccccc2CO[C@H]1CN(C)Cc1ccccc1C(F)(F)F`, for which the cytotoxicity call is “active”.

As to `COc1ccc(C#Cc2cnc3c(c2)C(=O)N([C@@H](C)CO)C[C@H](C)[C@H](CN(C)CC2CCOCC2)O3)cc1`, the cytotoxicity call was “inactive”. As for `O=C(C[C@@H]1C[C@H]2c3cc(NC(=O)Nc4ccc(C(F)(F)F)cc4)ccc3O[C@H]2[C@@H](CO)O1)NCc1cc(F)ccc1F`, the cytotoxicity call is “inactive”. The entry for `COCCOC(=O)N1C(=O)[C@@]2(c3cc(C#CC4(O)CCCCCC4)ccc31)[C@H](C(=O)N1CCCCCCC1)[C@H]1C(=O)O[C@H](c3ccccc3)[C@H](c3ccccc3)N1[C@@H]2c1ccc(OCCO)cc1` is “inactive”; for `Cc1noc(C)c1NC(=O)N(C)C[C@@H]1OCCCC[C@H](C)Oc2ccc(NC(=O)C3CCCCC3)cc2C(=O)N([C@@H](C)CO)C[C@@H]1C` it is “inactive”; for `CC(C)[C@@H](CC[C@@H](C)[C@H]1CC[C@H]2[C@@H]3[C@H](O)C[C@H]4C[C@@H](NCCCNCCCCNCCCN)CC[C@]4(C)[C@H]3CC[C@]12C)OS(=O)(=O)O` it is “active”.

For the molecule `COC(=O)C(CCCN1C(=O)c2ccccc2C1=O)(NC(C)=O)c1nn[nH]n1` (centres undefined), the cytotoxicity call was “inactive”.

Take `C[C@@H]1CN([C@@H](C)CO)C(=O)Cc2cc(NC(=O)Nc3ccc(C(F)(F)F)cc3)ccc2O[C@H]1CN(C)C(=O)NC1CCCCC1`: the cytotoxicity call is “inactive”. As for `C[C@H](CO)N1C[C@H](C)[C@H](CN(C)Cc2ccc(C(F)(F)F)cc2)Oc2ccc(NC(=O)Nc3ccccc3)cc2CC1=O`, the cytotoxicity call is “active”. With `C[C@H](CO)N1C[C@H](C)[C@H](CN(C)S(=O)(=O)c2ccccc2)Oc2c(NC(=O)C3CCOCC3)cccc2C1=O`, the cytotoxicity call was “inactive”.

Take `Cc1ccc(S(=O)(=O)Nc2ccc3c(c2)C(=O)N([C@H](C)CO)C[C@H](C)[C@H](CN(C)Cc2ccc(Cl)c(Cl)c2)O3)cc1`: the cytotoxicity call was “active”. As for `C[C@H](CO)N1C[C@H](C)[C@@H](CN(C)S(=O)(=O)c2ccc(Cl)cc2)Oc2ccc(NC(=O)Cn3cnnn3)cc2CC1=O`, the cytotoxicity call was “inactive”.

For `COC(=O)[C@@]12CC[C@@H](C)[C@@H](C)[C@@H]1C1=CC[C@H]3[C@@]4(C)CC[C@@H](OC(C)=O)C(C)(C)[C@@H]4CC[C@@]3(C)[C@@]1(C)CC2`, the cytotoxicity call was “inactive”. On to `COc1ccc(S(=O)(=O)Nc2ccc3c(c2)C(=O)N([C@@H](C)CO)C[C@H](C)[C@H](CN(C)Cc2ccc(-c4ccccc4)cc2)O3)cc1`, for which the cytotoxicity call is “inactive”. Take `CC[C@H]1OC[C@@H]2CN(C(=O)CN(C)C)CC[C@H]21`: the cytotoxicity call was “inactive”. As for `C[C@H](CO)N1C[C@H](C)[C@H](CN(C)C(=O)Nc2ccccc2)OCCCC[C@H](C)Oc2ccc(NS(=O)(=O)c3ccc(Cl)cc3)cc2C1=O`, the cytotoxicity call was “inactive”. The value for `C[C@@H]1CN([C@@H](C)CO)C(=O)Cc2cc(NC(=O)NC3CCCCC3)ccc2O[C@H]1CN(C)Cc1ccc(Cl)c(Cl)c1` was “inactive”; that for `C[C@@H]1CN([C@@H](C)CO)C(=O)Cc2cc(NC(=O)Nc3cccc4ccccc34)ccc2O[C@@H]1CN(C)C(=O)Nc1cccc2ccccc12` was “inactive”. `C[C@@H]1CN([C@@H](C)CO)C(=O)c2cc(NC(=O)Nc3ccc4c(c3)OCO4)ccc2O[C@@H]1CN(C)Cc1ccc(C(F)(F)F)cc1`: the cytotoxicity call was “inactive”. With `O=C(O)CSCC(=O)N1CCCCC1`, the cytotoxicity call is “inactive”.

On to `CN(C)C(=O)C[C@H]1C=C[C@@H](NC(=O)C2CCOCC2)[C@H](CO)O1`, for which the cytotoxicity call is “inactive”.

In the case of `CCC(C)C1OC2(CCC1C)CC1CC(CC=C(C)C(OC3CC(OC)C(OC4CC(OC)C(O)C(C)O4)C(C)O3)C(C)C=CC=C3COC4C(O)C(C)=CC(C(=O)O1)C34O)O2` (centres undefined), the cytotoxicity call was “inactive”. Consider `C[C@H]1CN([C@@H](C)CO)C(=O)c2cccc(NC(=O)CCCCCC(=O)Nc3ccccc3N)c2O[C@H]1CN(C)Cc1ccc(-c2ccccc2)cc1`, for which the cytotoxicity call was “inactive”. `O=c1[nH]cc(F)c(=O)[nH]1`: the cytotoxicity call was “inactive”. As for `C[C@H](CO)N1C[C@H](C)[C@H](CN(C)CC2CCCCC2)OCCCC[C@H](C)Oc2ccc(NC(=O)Nc3ccccc3)cc2C1=O`, the cytotoxicity call was “active”.

Regarding `C[C@@H]1CN([C@H](C)CO)C(=O)CCCn2cc(nn2)CO[C@@H]1CN(C)S(=O)(=O)c1ccc(Cl)cc1`, the cytotoxicity call is “inactive”.

Turning to `C[C@H](CO)N1C[C@H](C)[C@H](CN(C)Cc2ccc(C(=O)O)cc2)Oc2ccc(NS(=O)(=O)c3cn(C)cn3)cc2C1=O`, the cytotoxicity call was “inactive”. `C[C@@H]1CCCCO[C@@H](CN(C)Cc2ccccc2)[C@@H](C)CN([C@H](C)CO)C(=O)c2cc(NC(=O)Nc3ccc(C(F)(F)F)cc3)ccc2O1`: the cytotoxicity call is “inactive”. Regarding `CO[C@@]12[C@H](COC(N)=O)C3=C(C(=O)C(C)=C(N)C3=O)N1C[C@@H]1N[C@@H]12`, the cytotoxicity call is “inactive”. The value for `CC(C)[C@@H](CC[C@@H](C)[C@H]1CC[C@H]2[C@@H]3[C@H](O)C[C@H]4C[C@@H](NCCCNCCCCN)CC[C@]4(C)[C@H]3CC[C@]12C)OS(=O)(=O)O` was “active”; that for `C=C(C)C1CCC2(C)CCC3(C)C(CCC4C5(C)CCC(O)C(C)(C)C5CCC43C)C12` (centres undefined) was “inactive”. For the molecule `C[C@@H]1CN([C@H](C)CO)C(=O)c2cc(C#CCN(C)C)cnc2O[C@@H]1CN(C)C(=O)c1ccc2c(c1)OCO2`, the cytotoxicity call is “inactive”. For the molecule `COC(=O)C1=C(C#N)NC(C)=C(C(=O)OC(C)C)C1c1cccc([N+](=O)[O-])c1` (centres undefined), the cytotoxicity call was “inactive”. Turning to `C[C@H](CO)N1C[C@H](C)[C@H](CN(C)C(=O)Nc2cccc(C(F)(F)F)c2)OCc2ccccc2-c2c(n(C)c3ccccc23)C1=O`, the cytotoxicity call is “active”. For the molecule `C[C@@H]1CC[C@@]2(OC1)O[C@H]1C[C@H]3[C@H]4CC=C5C[C@@H](O[C@@H]6O[C@H](CO)[C@@H](O[C@@H]7O[C@@H](C)[C@H](O)[C@@H](O)[C@H]7O[C@@H]7O[C@@H](C)[C@H](O)[C@@H](O)[C@H]7O)[C@H](O)[C@H]6O)CC[C@]5(C)[C@@H]4CC[C@]3(C)[C@H]1[C@@H]2C`, the cytotoxicity call is “active”. As to `C[C@@H]1CN([C@H](C)CO)C(=O)c2cc(NC(=O)Nc3ccc(F)cc3)ccc2O[C@@H](C)CCCCO[C@H]1CN(C)Cc1ccc(Cl)c(Cl)c1`, the cytotoxicity call was “active”. Consider `C=CCNC(=O)[C@H]1[C@@H]2C(=O)O[C@@H](c3ccccc3)[C@@H](c3ccccc3)N2[C@@H](c2ccc(OCCO)cc2)[C@]12C(=O)Nc1ccc(C#CC3=CCCCC3)cc12`, for which the cytotoxicity call is “inactive”. The entry for `C[C@H](CO)N1C[C@H](C)[C@@H](CN(C)C(=O)C2CCOCC2)Oc2ncc(-c3cccc(C#N)c3)cc2C1=O` is “inactive”. The entry for `COc1ccc(CN(C)C[C@@H]2Oc3ccc(NC(=O)Nc4ccc(C(F)(F)F)cc4)cc3CC(=O)N([C@@H](C)CO)C[C@@H]2C)cc1` is “inactive”; for `C[C@@H]1CCCCO[C@@H](CN(C)Cc2ccc(Cl)c(Cl)c2)[C@H](C)CN([C@@H](C)CO)C(=O)c2cc(N(C)C)ccc2O1` it is “inactive”; for `C[C@@H]1CN([C@H](C)CO)C(=O)c2cc(NC(=O)Nc3ccccc3)ccc2O[C@@H]1CN(C)Cc1ccc(Cl)c(Cl)c1` it is “inactive”. With `C[C@H]1CN([C@@H](C)CO)C(=O)Cc2cc(NC(=O)Nc3ccc(F)cc3)ccc2O[C@@H]1CN(C)C(=O)Nc1ccc(C(F)(F)F)cc1`, the cytotoxicity call is “inactive”. Consider `C[C@@H]1CCCCO[C@@H](CN(C)C(=O)CCC(F)(F)F)[C@@H](C)CN([C@@H](C)CO)C(=O)c2cc(NC(=O)Cc3ccccc3)ccc2O1`, for which the cytotoxicity call was “inactive”. As to `CN1C(=O)CS(=O)(=O)[C@@H]1c1ccccc1`, the cytotoxicity call is “inactive”.

On to `Cc1noc(C)c1NC(=O)Nc1ccc2c(c1)C(=O)N([C@@H](C)CO)C[C@@H](C)[C@H](CN(C)Cc1ccc(Cl)c(Cl)c1)OCCCC[C@H](C)O2`, for which the cytotoxicity call was “inactive”. The entry for `O=C(OCC1OC(OC(=O)c2cc(O)c(O)c(OC(=O)c3cc(O)c(O)c(O)c3)c2)C(OC(=O)c2cc(O)c(O)c(OC(=O)c3cc(O)c(O)c(O)c3)c2)C(OC(=O)c2cc(O)c(O)c(OC(=O)c3cc(O)c(O)c(O)c3)c2)C1OC(=O)c1cc(O)c(O)c(OC(=O)c2cc(O)c(O)c(O)c2)c1)c1cc(O)c(O)c(OC(=O)c2cc(O)c(O)c(O)c2)c1` (centres undefined) is “inactive”.
